High-throughput results deposited in PubChem BioAssay by National Center for Advancing Translational Sciences (NCATS).
Marburg entry inh = blocks Marburg virus binding to or entry into cells. Marburg virus pseudotyped entry inhibition, cell reporter. Potency, µM (titrated, usually from 37.8 µM), usual class: inhibitors. 1.8% of 300,000 active. AID 540276; calls by dose curve; tested in HEK293 cells
FMDV antiviral = blocks foot and mouth disease virus | FMDV antiviral cell-based qHTS | Potency, µM (top dose mostly 57.9 µM), most hits filed as inhibitors | 1.2% of 410,000 active | AID 1159524; calls by dose curve; tested in HEK293T cells; also: read-out not given here; nearly all actives have a fitted effect of over 45% in size
Vaccinia mCherry = vaccinia inhibition (mCherry reporter). Vaccinia virus mCherry reporter infection, fluorescence. Potency, µM (titrated, usually from 36.5 µM), usual class: inhibitors. 0.63% of 310,000 active. AID 720579; calls by dose curve; tested in A549 cells; also: nearly all actives have a fitted effect of over 35% in size
LASV entry inh = blocks Lassa virus binding to or entry into cells. Lassa virus pseudotype entry inhibition, cell reporter. Potency, µM (doses to about 37.9 µM), hits mostly inhibitors. 1.2% of 300,000 active. AID 540256; calls by dose curve; tested in HEK293 cells; also: nearly all actives have a fitted effect of over 50% in size
VACV Venus inh = vaccinia inhibition (Venus reporter); Vaccinia virus Venus reporter expression, fluorescence; AID 720580; 0.46% of 330,000 active; Potency, µM (doses to about 36.5 µM), actives largely listed as inhibitors; calls by dose curve; tested in A549 cells; also: nearly all actives have a fitted effect of over 30% in size
Each line names hits and unclear results; the compound was inactive in the other large screens. Only some compounds are listed: those with a hit (about 3.2% of all), similar ones and a draw of the others.

C=C(C)CO[C@H]1C=C[C@@H](c2ccccc2)O[C@H]1CO	none (no result: FMDV antiviral, Vaccinia mCherry, LASV entry inh, VACV Venus inh)
Brc1ccc(-c2cn3nc4c(nc3n2)CCCC4)cc1	Marburg entry inh 5.01µM, FMDV antiviral inconclusive, LASV entry inh inconclusive
Cc1ccc(S(=O)(=O)N2[C@@H](c3ccc(Cl)cc3)C(C(=O)OC(C)(C)C)=CC[C@H]2c2ccc(Cl)c(Cl)c2)cc1	none (no result: Marburg entry inh, LASV entry inh)
COc1cc(C=C2C(=O)OC(c3ccccc3)OC2=O)cc(Br)c1O (configuration not stated)	FMDV antiviral 10µM
CCOc1ccccc1NC(=S)/C(=C(\[O-])c1ccc2c(c1)OCCO2)[n+]1ccc(CC)cc1	Marburg entry inh 7.3µM (no result: Vaccinia mCherry, VACV Venus inh)
Cc1ccc2cc3c(N)c(C(=O)N4CCOCC4)sc3nc2c1	none
Cc1ccc(S(=O)(=O)N2CCN(C(=O)c3cc4c(C)nn(-c5ccccc5C)c4s3)CC2)cc1	Marburg entry inh 17.8µM, Vaccinia mCherry inconclusive, LASV entry inh inconclusive, VACV Venus inh inconclusive
Cc1ccc2c(c1)[nH]c1c(N3CCN(Cc4ccccc4)CC3)ncnc12	Marburg entry inh 16µM, Vaccinia mCherry inconclusive, LASV entry inh 21µM, VACV Venus inh inconclusive (no result: FMDV antiviral)
CSC1=NC(C)(C)C=C(/C=C/c2ccc(Cl)cc2)N1	Marburg entry inh inconclusive, FMDV antiviral 20µM, LASV entry inh inconclusive
Cc1ccc(CNC(=O)[C@H](C)[C@H]2C[C@]2(C)[C@H](NC(=O)OCc2ccccc2)c2ccccc2)o1	Marburg entry inh 10.3µM, VACV Venus inh inconclusive
COc1ccc(NC(=O)c2ccccc2OCC(=O)Nc2ccc(Br)cc2)cc1	none (no result: Marburg entry inh, FMDV antiviral, LASV entry inh)
NC(Cc1ccc(F)cc1)c1csc(Nc2ncccn2)n1 (configuration not stated)	Vaccinia mCherry 7.1µM, VACV Venus inh 7.9µM (no result: Marburg entry inh, LASV entry inh)
COCCN1C(=O)CCC1(C)C(=O)Nc1c(C)cccc1C (configuration not stated)	none (no result: Marburg entry inh, LASV entry inh)
O=C1C(Cl)=C(Nc2cccc(O)c2)C(=O)N1Cc1ccccc1	Vaccinia mCherry inconclusive, VACV Venus inh inconclusive
Clc1ccccc1CNc1nc2ccccc2c2nc(-c3cccnc3)nn12	none (no result: LASV entry inh)
CC(C)(C)c1ccc(NC(=O)N2CCCN(c3ccc([N+](=O)[O-])cn3)CC2)cc1	FMDV antiviral 31.6µM, LASV entry inh inconclusive, VACV Venus inh inconclusive
Cc1cnc(NC(=O)c2ccc3c(c2)OCCO3)s1	FMDV antiviral 10µM (no result: Marburg entry inh, Vaccinia mCherry, LASV entry inh, VACV Venus inh)
Cc1ccccc1-n1nc(C)c2cc(C(=O)N3CCOCC3)sc21	none (no result: Vaccinia mCherry, VACV Venus inh)
O=C(Nc1ccccc1N1CCOCC1)c1cnccn1	none (no result: LASV entry inh)
C/C(=N/NC(=O)c1ccc(C(C)(C)C)cc1)c1ccccn1	Marburg entry inh inconclusive, Vaccinia mCherry 2.8µM, LASV entry inh inconclusive, VACV Venus inh inconclusive
Cc1sc(N/N=C/c2ccco2)nc1-c1ccccc1	Marburg entry inh inconclusive, LASV entry inh 21µM
CCCCN=c1scc(-c2ccc3c(c2)NC(=O)CO3)n1N=C1CCCC1	Marburg entry inh inconclusive, FMDV antiviral 25µM, LASV entry inh inconclusive (no result: Vaccinia mCherry, VACV Venus inh)
NC1=NC[C@@H](Cc2ccc(O)cc2)N1CCc1cccc2ccccc12	none (no result: Marburg entry inh, LASV entry inh)
Cc1ccc(S(=O)(=O)N2CCOCC2)cc1NC(=O)COc1ccc(C(=O)c2ccccc2)cc1	FMDV antiviral 20µM (no result: Marburg entry inh, Vaccinia mCherry, LASV entry inh, VACV Venus inh)
CSc1ccc(/C=C/C(=O)Nc2ccccc2)cc1	Marburg entry inh 7.1µM, LASV entry inh inconclusive
COc1ccc(C(=O)N2CCN(c3ncnc4c(-c5ccccc5)nsc34)CC2)cc1	FMDV antiviral inconclusive
C[C@H](NC(=O)c1nc[nH]c1C(=O)NCCCCCNC(=O)OC(C)(C)C)c1ccccc1	FMDV antiviral 40µM, Vaccinia mCherry inconclusive, VACV Venus inh inconclusive (no result: Marburg entry inh, LASV entry inh)
COc1ccc2[nH]c3c(c2c1)CCN1C(=O)C(CC(=O)NCCC2=CCCCC2)C[C@H](C(=O)N2CCOCC2)[C@@]31C (some centres not stated)	VACV Venus inh inconclusive (no result: Marburg entry inh, LASV entry inh)
CCN(CC)c1ccc(S(=O)(=O)N2CCOCC2)cc1NC(=O)CSc1n[nH]c(N)n1	none (no result: Marburg entry inh, Vaccinia mCherry, LASV entry inh, VACV Venus inh)
CCOC(=O)c1cnn(-c2ccc(Cl)cc2)c1C1CCN(C(=O)OC(C)(C)C)CC1	Marburg entry inh inconclusive, FMDV antiviral inconclusive, Vaccinia mCherry inconclusive, LASV entry inh 3.26µM
C[C@H](c1ccccc1)N1C[C@H](COCc2ccccc2)Oc2cc(N3CC[C@@H](O)C3)ccc2S1(=O)=O	none (no result: Marburg entry inh, LASV entry inh)
COc1cc(-c2nnc3n(CCc4ccccc4)c(=O)c4ccccc4n23)cc(OC)c1OC	FMDV antiviral inconclusive
O=C1c2ccccc2C(=O)c2c(O)ccc(O)c21	none (no result: Marburg entry inh, Vaccinia mCherry, LASV entry inh, VACV Venus inh)
COc1ccc(C(=O)c2sc(Nc3ccccc3)nc2N)cc1	LASV entry inh inconclusive, VACV Venus inh inconclusive (no result: Marburg entry inh)
CCOC(=O)c1ccc(NC(=O)c2cnccn2)cc1	none
CC(C)c1ccc(Nc2c(-c3ccccn3)nc3ccccn23)cc1	Marburg entry inh inconclusive, FMDV antiviral inconclusive, Vaccinia mCherry 11.2µM, LASV entry inh inconclusive, VACV Venus inh inconclusive
Cc1cc(=O)oc2cc(OCC(=O)N/N=C/c3ccccc3O)ccc12	Vaccinia mCherry inconclusive
COc1cc(/C=C2\C(=O)ON=C2c2ccccc2)cc(Cl)c1O	FMDV antiviral 7.08µM
Cc1ccc2[nH]c3c(N4CCN(Cc5ccc6c(c5)OCO6)CC4)ncnc3c2c1	none (no result: FMDV antiviral, Vaccinia mCherry, LASV entry inh, VACV Venus inh)
COc1ccc(OC)c(-c2cc(Cl)c3c(c2)CC(CNC(=O)c2cccnc2SC)O3)c1 (configuration not stated)	none (no result: Marburg entry inh, LASV entry inh)
Cc1cccc2sc(N3CCN(C(=O)c4ccco4)CC3)nc12	none (no result: Marburg entry inh)
CCOc1ccc(Nc2cc(C)nc(-n3nc(C)cc3C)n2)cc1	Marburg entry inh 0.25µM, FMDV antiviral 20µM, Vaccinia mCherry inconclusive, LASV entry inh inconclusive, VACV Venus inh 16µM
COc1ccc(-c2cc(=O)c3cc(OC)ccc3o2)cc1	none (no result: Marburg entry inh, LASV entry inh)
COc1ccc2[nH]c3c(c2c1)CCN1C(=O)C(CC(=O)NCCC2=CCCCC2)C[C@H](C(=O)N2CCCCC2)[C@@]31C (some centres not stated)	Vaccinia mCherry 10µM, VACV Venus inh inconclusive (no result: LASV entry inh)
CC1CCC(NC(=O)C2c3ccccc3C(=O)N2Cc2cccs2)CC1 (configuration not stated)	LASV entry inh 3.5µM
Cc1cccc2sc(NC(=O)C3CCN(C(=O)c4ccco4)CC3)nc12	Marburg entry inh inconclusive, LASV entry inh 7.9µM
Cc1cc(C)c(NS(=O)(=O)c2cccc3cccnc23)c(C)c1	none
COc1ccccc1NC1=CC(=O)CC(c2ccccc2)C1 (configuration not stated)	LASV entry inh 7.3µM
COC(=O)c1ccccc1-c1ccc(/C=N/Nc2nc(N3CCCC3)nc(N3CCCC3)n2)o1	Marburg entry inh inconclusive, FMDV antiviral 22.4µM, LASV entry inh inconclusive
COc1ccc(-n2c(C)cc(/C=C3\SC(=S)N(Cc4ccco4)C3=O)c2C)cc1	none
Cc1ccc(CNC(=O)c2cc3cc(C)ccc3n2C)cc1	Marburg entry inh inconclusive, LASV entry inh inconclusive
COc1ccc(Cl)cc1NC(=O)c1cnc(N2CCCCC2)c2ccccc12	none (no result: Marburg entry inh)
O=C(C(c1ccccc1)c1ccccc1)N1CC[C@@]2(O)CCCC[C@H]2C1	Marburg entry inh 5.6µM
COc1ccccc1C1=NNC(=Nc2cccc(S(=O)(=O)N(C)C)c2)SC1	Marburg entry inh 7.1µM, FMDV antiviral inconclusive, Vaccinia mCherry inconclusive, LASV entry inh inconclusive
